Assay outcomes: PubChem BioAssay, several laboratories
A selection: hits, their analogues and other compounds. The true share with any hit is near 4.7%.
SARS 3CLpro inh: SARS-CoV 3CLpro protease inhibition | P0C6X7 | recombinant SARS-CoV 3CLpro, quenched FRET peptide cleavage | inhibition, % at 6 µM | actives 0.14% (n = 290,000); in the data active means inhibition above about 12%
RecA intein inh: inhibitors of M. tuberculosis RecA intein splicing; P9WHJ3; cell-free RecA intein splicing, fluorescence; inhibition, % (no concentration beside the values); actives 0.75% (n = 290,000); AID 2221; in the data active means inhibition above about 30%
Target sequence (P9WHJ3 whole entry, looked up): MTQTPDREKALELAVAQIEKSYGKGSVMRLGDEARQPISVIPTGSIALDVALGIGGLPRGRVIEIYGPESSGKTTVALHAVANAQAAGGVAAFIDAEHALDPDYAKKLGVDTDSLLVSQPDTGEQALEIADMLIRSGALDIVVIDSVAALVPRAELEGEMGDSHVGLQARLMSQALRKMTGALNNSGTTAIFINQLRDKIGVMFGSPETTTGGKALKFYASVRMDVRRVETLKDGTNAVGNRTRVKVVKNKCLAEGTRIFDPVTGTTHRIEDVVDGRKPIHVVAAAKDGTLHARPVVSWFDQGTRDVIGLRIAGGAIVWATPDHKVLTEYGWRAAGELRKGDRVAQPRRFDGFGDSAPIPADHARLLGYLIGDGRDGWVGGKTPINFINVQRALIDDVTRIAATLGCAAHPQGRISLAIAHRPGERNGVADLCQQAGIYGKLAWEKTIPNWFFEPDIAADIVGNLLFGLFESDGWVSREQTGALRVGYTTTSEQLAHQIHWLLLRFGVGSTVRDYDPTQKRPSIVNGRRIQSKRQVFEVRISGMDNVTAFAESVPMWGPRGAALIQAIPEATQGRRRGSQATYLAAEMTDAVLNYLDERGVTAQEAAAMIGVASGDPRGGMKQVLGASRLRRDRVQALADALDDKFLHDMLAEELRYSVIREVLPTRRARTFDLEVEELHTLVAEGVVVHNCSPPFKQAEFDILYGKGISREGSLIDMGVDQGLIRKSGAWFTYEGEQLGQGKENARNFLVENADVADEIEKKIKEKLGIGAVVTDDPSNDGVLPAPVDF
Mtb FBA inh: Mtb fructose-bisphosphate aldolase inhibition; P9WQA3; purified M. tuberculosis FBA, fluorescence read-out; inhibition, % at 1 µM; actives 2.3% (n = 360,000); AID 588726; in the data active means inhibition above about 27%
GDH-TPI inh: GDH-TPI coupled enzyme inhibition counter-screen | GDH-TPI coupled enzyme counterscreen, NADH absorbance | inhibition, % at 4.8 µM | actives 1.2% (n = 360,000)
CCHF vOTU inh: blocks the CCHF virus ovarian tumor domain protease | inhibition, % at 11.5 µM | CCHFV vOTU protease, Pep-AMC fluorescence | actives 0.55% (n = 370,000)
VHR inh abs: inhibitors of human VHR1 phosphatase (DUSP3); actives 0.52% (n = 290,000); P51452; inhibition, % at 13.3 µM; AID 1654; recombinant VHR phosphatase, pNPP absorbance; in the data active means inhibition above about 50%
A number is an active result; – = inactive; · = no result given; + = active, no number. Unless noted, no stated cut-off is given here; in the data, active means inhibition above about 30%; inactive means the rest.

SMILES | SARS 3CLpro inh | RecA intein inh | Mtb FBA inh | GDH-TPI inh | CCHF vOTU inh | VHR inh abs
Cc1nn(C)c(C)c1S(=O)(=O)N(CC(=O)N1CCc2ccccc21)c1ccc(C(C)C)cc1 | – | – | – | – | – | 50
Oc1ccc(C=NNC(=S)Nc2cccnc2)nc1 | · | · | – | 50.0 | – | ·
COc1ccc(S(=O)(=O)N2CCOCC2)cc1N=Nc1sc(N)nc1-c1ccccc1 | – | – | – | – | – | 56
CCC/C(O)=C1\C(=O)CC(C)(C)CC1=Nc1ccccc1O | – | – | – | – | – | –
CCc1ccc(/C=C2/C(=O)NC(=O)N2C(C)=O)cc1 | – | – | – | 40 | – | –
Cc1ccc(S(=O)(=O)N(C)CC(=O)N2CCCCCC2)cc1 | – | – | – | – | – | –
COc1ccccc1C(=O)N/C(=C\c1cn(C)c2ccccc12)C(=O)NCCCN1CCOCC1 | – | – | – | 36 | – | 57
C[C@@H](NC(=O)c1ccc(C#Cc2cccc(F)c2)cn1)C(C)(C)O | · | · | · | · | – | ·
COc1cccc(CNC(=S)OC2CCC23CCC(c2ccccc2)CC3)c1 (stereo unspecified) | · | · | · | · | – | ·
Cc1ccc(NC(=O)C2C3CCC(O3)C2C(=O)O)cc1Cl (stereo unspecified) | – | – | – | – | – | –
N#Cc1nc(-c2ccc(Cl)cc2)oc1NCC1CCCO1 (stereo unspecified) | – | – | 153.9 | – | – | –
CC(=O)Nc1ccc2c(COC(=O)[C@H](C)N3C(=O)C4CCCCC4C3=O)cc(=O)oc2c1 (stereo partly specified) | – | – | + | 32 | – | –
Nc1ccc(C(=O)Nc2nc3ccccc3s2)cc1 | – | – | – | 34 | – | –
O=C(NCC12CC3CC(CC(C3)C1)C2)c1nc2ncccn2n1 | – | – | – | – | – | –
CCN1CCN(C(=S)c2ccc(Cl)cc2)CC1 | – | – | – | – | – | 50
CCOC1OC(=O)C(Cl)=C1Nc1ccccc1C (stereo unspecified) | – | – | – | – | – | –
CCOC(=O)c1sc(=S)n(C)c1NC(=O)c1ccccc1 | – | – | – | 36 | – | –
CCc1c(C)c2cc(Cl)c(O)c(CN3CCCC3)c2oc1=O | – | – | + | – | – | –
Cc1ccc(C(=O)N/C(=C\c2cn(C)c3ccccc23)C(=O)NCCCN2CCOCC2)cc1 | – | – | – | – | – | –
CCOc1ccc(-c2c(C(=O)N/N=C/c3c[nH]c4ccccc34)nnn2-c2nonc2N)cc1 | – | – | – | 40 | – | –
Cc1ccc(NC(=O)/C(=C\C=C\c2ccccc2)NC(=O)c2ccccc2)cc1 | – | – | – | 51 | – | –
CN(C(=O)c1ccc(F)cc1)c1ccccc1C(=O)NCc1ccccc1 | – | – | – | – | – | –
Cc1nc2c(c3c1[nH]c1ccccc13)C(O)CC(C)(C)C2 (stereo unspecified) | – | – | 120 | – | – | –
COc1ccc(CN2C(=O)[C@]3(NCCc4c3[nH]c3ccc(OC)cc43)c3cc(Br)ccc32)cc1 | · | · | · | · | – | ·
COC(=O)/C=C1\OC(C)c2ccccc21 (stereo unspecified) | · | · | · | · | – | ·
SMILES | SARS 3CLpro inh | RecA intein inh | Mtb FBA inh | GDH-TPI inh | CCHF vOTU inh | VHR inh abs
COc1ccc(CCC(=O)Nc2c(-c3ccc(N(C)C)cc3)[nH][nH]c2=O)cc1 | · | · | – | · | 109 | ·
CN1C(=O)C2(OCC(C)([N+](=O)[O-])CO2)c2ccccc21 (stereo unspecified) | – | – | – | – | – | –
Cc1c(C(=O)N2CCCC2)oc2c1-c1nn(CC(=O)NCCCN3CCCCC3C)cc1CC2 (stereo unspecified) | – | – | – | – | – | 56
O=C(/C=C/N1CCOCC1)c1ccc(-c2ccccc2)cc1 | – | – | – | 38.0 | · | –
CCn1nnnc1SCC(=O)N(C)C1CCS(=O)(=O)C1 (stereo unspecified) | · | · | – | – | – | ·
O=C(COc1ccc(-c2ccccc2)cc1)NNC(=O)Nc1ccc(F)cc1F | – | – | – | – | – | –
COc1ccccc1NC(=S)N(CCCN1CCOCC1)Cc1cccs1 | – | – | – | – | – | –
Nc1nc2c(ncn2[C@@H]2O[C@H](C(=O)N[C@H](Cc3ccccc3)C(=O)NCc3ccc4c(c3)OCO4)[C@@H](O)[C@H]2O)c(=O)[nH]1 | · | · | · | · | – | ·
Cc1c(NS(=O)(=O)c2ccc3c(c2)OCCO3)cccc1-c1nc2cccnc2s1 | – | – | – | – | – | –
CCOc1cc(/C=C2\C(=N)N3N=C(S(=O)(=O)CC)SC3=NC2=O)ccc1OC(=O)c1ccco1 | – | 31 | – | – | – | –
N#Cc1nc(-c2ccc([N+](=O)[O-])cc2)oc1N1CCCCC1 | – | – | – | – | – | ·
N#CCc1c(C#N)c(N)nc(Nc2ccccc2)c1C#N | – | – | – | 31.4 | – | –
C=CCN1CC(COc2ccc(OC)cc2)OCCS1(=O)=O (stereo unspecified) | · | · | · | · | – | ·
Cc1noc(NS(=O)(=O)c2ccc(NC(=O)c3nn(-c4ccc(F)cc4)ccc3=O)cc2)c1C | – | – | – | 32 | – | –
COc1ccc(CNC(=O)CCN2C(=O)[C@@H]3Cc4ccccc4CN3C2=O)cc1 | – | – | – | – | – | –
O=C(O)CC(CC(=O)NCC(O)c1ccccc1)c1ccccc1 (stereo unspecified) | – | – | – | – | – | –
Cc1cc(Cl)ccc1NC(=O)COC(=O)c1c(C)noc1C | · | · | – | – | – | ·
c1ccc(-c2ccc3ccccc3n2)cc1 | · | – | – | – | – | ·
CN(C(=O)c1ccccc1Cl)c1ccccc1C(=O)NCc1ccccc1 | – | – | – | – | – | 52.9
COC(=O)C1=CN(c2cc(C)cc(C)c2)C=C(C(=O)OC)C1c1cccc(F)c1 | – | – | – | – | – | –
CCn1c(NC(=O)C(C)C)c2ccccc2nc1=O | – | – | – | – | – | –
CCc1ccc(C(O)c2ncc(-c3ccccc3Cl)[nH]2)cc1 (stereo unspecified) | · | · | – | – | – | ·
Cc1ccccc1OCC(=O)N/N=C/c1sc(=O)n(Cc2cccc(C(=O)O)c2)c1Cl | – | – | – | – | – | –
COc1ccc(C=NNc2nc3ccccc3s2)cc1 | · | · | – | – | – | ·
N#CC1=C(N)SC2(CCCCC2)SC1c1ccccc1 (stereo unspecified) | – | – | – | – | · | –
SMILES | SARS 3CLpro inh | RecA intein inh | Mtb FBA inh | GDH-TPI inh | CCHF vOTU inh | VHR inh abs
Cc1ccc2nc3c(c(N)c2c1)CCN3C | – | – | – | – | – | 58
S=c1[nH]nc(-c2ccccc2)n1/N=C/c1ccc(-c2ccccc2Cl)o1 | – | – | – | – | – | –
Cc1cc(C)cc(N=C2NC(=O)CS2)c1 | – | – | – | – | – | 59
CC(C)N(Cc1ccccc1)S(=O)(=O)c1n[nH]c(C(C)(C)C)n1 | · | · | · | · | – | ·
Cc1cc2nc3ccc(=[N+](C)C)cc-3sc2cc1N | – | 31 | – | – | · | –
O=C(O)c1cccc(Cn2c(Cl)c(/C=N/NC(=O)c3ccccc3O)sc2=O)c1 | – | – | – | 54 | – | –
